Screening results: PubChem, Broad Institute
LGR2 antag – Drosophila LGR2 receptor signaling inhibition; 380,000 tested, 0.35% active; HEK293 LGR2, CRE-luciferase, bursicon-stimulated, 4 h; inhibition, % at 9.99 µM;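 active = drop in luminescence signal, shown as inhibition above about 50% in the replicate tests, limit read from the data, passing the limit was not always enough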;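 also: agonist challenge used bursicon conditioned medium at about half maximal strength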
Shn3 3UTR inh – Schnurri-3 reporter inhibition in Clone20 osteoblasts | Clone20 osteoblast Shn3 3'UTR firefly luciferase, 24 h | inhibition, % at 12.5 µM | 360,000 tested, 0.52% active | AID 588674;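 active = mean inhibition of at least 75% with every replicate also reaching 75%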;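 also: 0% = median of neutral control wells and 100% = pilot-screen positive control compound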
LMP1 NFkB inh – reduces LMP1-driven NF-kappaB luciferase signal. LMP1-induced NF-kappaB luciferase reporter cells, luminescence. 350,000 tested, 0.69% active. inhibition, % at 12.5 µM. AID 504558; in the data active = inhibition above about 41%;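 also: 0% = neutral control wells and 100% = reference inhibitor control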
EWS-Fli block – blocks EWS/Fli oncoprotein-driven transcription | A673 NR0B1-luciferase reporter, viability-normalised | inhibition, % at 12.6 µM | 350,000 tested, 0.67% active | AID 651661;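 active = mean inhibition of at least 50% after viability correction, with every replicate also passing that limit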;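 also: firefly luciferase signal divided by Alamar Blue viability fluorescence both relative to DMSO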
PAX8 inh HTS – lowers PAX8-driven luciferase in RMG-I cells; RMG-I TPO-luciferase reporter, SteadyGlo, 24 h; inhibition, % at 12.6 µM; 360,000 tested, 1.2% active; AID 652154;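 active = mean replicate inhibition at least 60% with every replicate also reaching 60%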;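 also: luciferase light reporting Pax8 driven TPO promoter activity; plate controls were median of neutral control wells for no effect and mitoxantrone controls for full effect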
MITF TRPM1 inh – inhibitors of MITF-driven TRPM1 promoter in melanoma cells | inhibition, % at 12.5 µM | 330,000 tested, 0.83% active | SK-MEL-5 TRPM1 promoter luciferase, 24 h | AID 488899;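 active = mean inhibition across replicates of 60% or more, whatever share of single replicates reaches that level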
* marks the source's active call; other numbers are inactive results; ? = inconclusive; · = no result shown; ! = repeats disagree. This is a sample that favours compounds with a hit; in the whole collection about 2.2% have one here.

SMILES	LGR2 antag	Shn3 3UTR inh	LMP1 NFkB inh	EWS-Fli block	PAX8 inh HTS	MITF TRPM1 inh
COc1cc(C2NC(=O)NC(C)=C2C(=O)OC2CCCC(C)C2)cc(Br)c1O (configuration not stated)	·	-0.8	49.2*	18.0	37.0	-12.4
CN(C)c1cccc(N(C)C)c1CNC(=O)NC(=O)c1c(F)cccc1F	14.2	-10.1	-4.0	-1.7	11.2	-0.1
Brc1cccc(CSc2nnc(-c3ccncc3)o2)c1	34.4	16.3	70.8*	-15.8	-24.8	3.6
C[C@H]1CCCCO[C@@H](CN(C)C(=O)Nc2ccc(C(F)(F)F)cc2)[C@@H](C)CN([C@@H](C)CO)C(=O)c2cc(NS(=O)(=O)c3ccc(F)cc3)ccc2O1	4.9	·	·	-7.2	-21.0	·
COc1cc(CNc2ncnc3c2ncn3[C@H]2CN(Cc3ccc(C(=O)O)cc3)C[C@@H](CO)O2)cc(OC)c1OC	8.7	0.9	·	-10.0	13.1	·
CC1=[N+](C)c2c(ccc3cccnc23)C1(C)C	?	92.6*	19.7	19.7	85.3*	-35.3
O=C1c2ccc(-c3nc4ccccc4o3)cc2C(=O)N1Cc1ccccc1	·	-5.9	-26.4	·	63.6*	10.2
CC(=O)N1N=C(c2cccc(NS(=O)(=O)c3ccc(C)cc3)c2)CC1c1ccco1 (configuration not stated)	-1.6	8.9	-4.5	·	16.7	7.1
c1ccc(Nc2nc(NCc3ccco3)c3ccccc3n2)cc1	6.5	66.8	-13.8	9.1	67.0*	4.5
Cn1c2ccccc2c2ccc3c(c21)C(=O)C=CC3=O	30.1	94.4*	7.6	-4.9	0.2	89.3*
O=C(CCc1ccc(F)c(F)c1)NC1CCCN(Cc2ccc(Cl)cc2)C1 (configuration not stated)	0.5	9.2	79.9*	2.3	13.8	-3.8
C[C@@H]1CCCCO[C@H](CN(C)C)[C@H](C)CN([C@H](C)CO)C(=O)c2cc(NC(=O)CCCN(C)C)ccc2O1	-0.8	·	·	-7.8	-9.9	·
C[C@@H]1CN([C@H](C)CO)C(=O)c2cccc(NS(=O)(=O)c3ccc(Cl)cc3)c2O[C@H]1CN(C)Cc1ccc(C(=O)Nc2ccccc2N)cc1	-12.6	·	·	35.2	-9.8	·
Cc1ccc(NC(=O)c2oc3ccccc3c2COC(C)C)cc1S(=O)(=O)N1CCOCC1	22.4	87.9*	29.1	-0.3	19.3	4.8
Cc1ccc(N=c2c([N+](=O)[O-])nn(-c3ccc4c(c3)OCCO4)n2O)cc1F	34.7	47.7	48.8*	38.9	6.7	33.7
CO[C@@H]1CN(C)C(=O)c2cc(NS(=O)(=O)CC(F)(F)F)ccc2OC[C@H](C)N(CC2CCCCC2)C[C@H]1C	10.2	·	·	6.2	-1.7	·
CCN1CCN(Cc2ccc(NC(=O)c3ccc(C)c(NC(=O)C(=O)c4c[nH]c5ccccc45)c3)cc2C(F)(F)F)CC1	18.8	?	43.5*!	58.5*!	101.1*	82.4*
CC1CCCN(S(=O)(=O)c2cc3c4c(c2)C(C)C(=O)N4CCC3)C1 (configuration not stated)	8.6	0.7	69.3*	7.1	-13.6	-5.5
CNC[C@H]1Oc2ncc(Br)cc2C(=O)N([C@@H](C)CO)C[C@@H]1C	-25.7	·	·	-3.0	4.3	·
Cc1noc(C)c1NC(=O)Nc1ccc2c(c1)CC(=O)N([C@@H](C)CO)C[C@@H](C)[C@H](CN(C)S(=O)(=O)c1ccc(F)cc1)O2	2.4	·	·	-8.4	-9.6	·
COc1ccc(S(=O)(=O)Nc2ccc3c(c2)C(=O)N([C@@H](C)CO)C[C@@H](C)[C@@H](CN(C)Cc2ccc(C(=O)Nc4ccccc4N)cc2)O3)cc1	12.5	·	·	49.3	·	·
CCN(CC)CC(C)(C)C(=O)/C=C/c1ccc(/C=C/C(=O)C(C)(C)CN(CC)CC)cc1	102.8*	98.3*	91.4*	71.2*	122.9*	93.3*
CC1=NN(c2cccc(F)c2)C(=O)/C1=C/c1ccc(N(C)C)cc1	9.2	-0.4	0.4	8.4	14.5	13.1
CC(C)OC(=O)c1ccc(NCc2cc(O)ccc2O)cc1	·	95.2*	-6.1	69.3*	40.1	15.7
C[C@@H]1CN([C@H](C)CO)C(=O)c2cc(C3=CCCCC3)cnc2O[C@@H]1CN(C)C(=O)c1ccccn1	-8.6	·	·	1.0	9.3	·
COc1cccc(-c2ccc(C3[C@@H]4CN(Cc5cccc(F)c5)C[C@H]3N4)cc2)c1 (some centres not stated)	-12.6	·	·	-11.5	75.3*!	·
C[C@H](CO)N1C[C@H](C)[C@H](CN(C)S(=O)(=O)c2ccc(Cl)cc2)OCCCC[C@H](C)Oc2ccc(NS(=O)(=O)c3ccc(Cl)cc3)cc2C1=O	21.2	·	·	3.8	80.5*	·
